Results as given in the supplement of paper PMC10849652.
Of roughly 8,800 targets only a part is listed; those with a hit were picked by preference. About 0.5% of all pairs of compound and target were hits. A number with no mark means an inactive call.

Experiments:
Test in all cases: log2 fold change, soluble protein after heating vs DMSO (PISA); higher = thermal stabilisation; K562 lysate, 10 uM; active = over 0.2 and 3.5 SD of the protein, either way, in both replicates (recomputed)
nilotinib = compound: Cc1cn(-c2cc(NC(=O)c3ccc(C)c(Nc4nccc(-c5cccnc5)n4)c3)cc(C(F)(F)F)c2)cn1 [nilotinib]
Outline: (§1)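 Log-two fold change in thermal stability relative to solvent controls is reported from duplicates. For each sample, crude K562 extract from dounce-homogenised pellets in PBS pH 7.4 with 1 mM MgCl2, at 1 mg/mL protein, was treated with 10 μM compound for 30 min. Aliquots heated for 3 min across 48°C-58°C were pooled, brought to 0.5% NP-40 at 4°C and cleared at 21,000xg for 90 min. The supernatant was quantified by TMTpro 16plex LC-MS/MS with channel sums equalised.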

[1] = compound: Cc1nc(Nc2n[nH]c3c2CN(C(=O)N[C@H](CN(C)C)c2ccccc2)C3(C)C)c2sccc2n1
Outline: as §1

dasatinib = compound: Cc1nc(Nc2ncc(C(=O)Nc3c(C)cccc3Cl)s2)cc(N2CCN(CCO)CC2)n1 [dasatinib]
Outline: as §1

[2] = compound: Cc1ncc(-c2ccnc(Nc3ccc(S(C)(=O)=O)cc3)n2)n1C(C)C
Outline: as §1

[3] = compound: Cn1cc(-c2ccc3c(c2)CCN3C(=O)Cc2cccc(C(F)(F)F)c2)c2c(N)ncnc21
Outline: as §1

quisinostat = compound: Cn1cc(CNCC2CCN(c3ncc(C(=O)NO)cn3)CC2)c2ccccc21 [quisinostat]
Outline: as §1

tipifarnib = compound: Cn1cncc1[C@@](N)(c1ccc(Cl)cc1)c1ccc2c(c1)c(-c1cccc(Cl)c1)cc(=O)n2C [tipifarnib]
Outline: as §1

[4] = compound: NC(=O)Nc1cc(-c2cccc(F)c2)sc1C(=O)N[C@H]1CCCNC1
Outline: as §1

[5] = compound: NC(=O)c1cnc(N[C@@H]2CCCC[C@@H]2N)nc1Nc1cccc(-n2nccn2)c1
Outline: as §1

[6] = compound: NC1(c2ccc(-c3nc4ccn5c(=O)[nH]nc5c4cc3-c3ccccc3)cc2)CCC1
Outline: as §1

UniProt P85037, sequence (P85037 whole entry, looked up): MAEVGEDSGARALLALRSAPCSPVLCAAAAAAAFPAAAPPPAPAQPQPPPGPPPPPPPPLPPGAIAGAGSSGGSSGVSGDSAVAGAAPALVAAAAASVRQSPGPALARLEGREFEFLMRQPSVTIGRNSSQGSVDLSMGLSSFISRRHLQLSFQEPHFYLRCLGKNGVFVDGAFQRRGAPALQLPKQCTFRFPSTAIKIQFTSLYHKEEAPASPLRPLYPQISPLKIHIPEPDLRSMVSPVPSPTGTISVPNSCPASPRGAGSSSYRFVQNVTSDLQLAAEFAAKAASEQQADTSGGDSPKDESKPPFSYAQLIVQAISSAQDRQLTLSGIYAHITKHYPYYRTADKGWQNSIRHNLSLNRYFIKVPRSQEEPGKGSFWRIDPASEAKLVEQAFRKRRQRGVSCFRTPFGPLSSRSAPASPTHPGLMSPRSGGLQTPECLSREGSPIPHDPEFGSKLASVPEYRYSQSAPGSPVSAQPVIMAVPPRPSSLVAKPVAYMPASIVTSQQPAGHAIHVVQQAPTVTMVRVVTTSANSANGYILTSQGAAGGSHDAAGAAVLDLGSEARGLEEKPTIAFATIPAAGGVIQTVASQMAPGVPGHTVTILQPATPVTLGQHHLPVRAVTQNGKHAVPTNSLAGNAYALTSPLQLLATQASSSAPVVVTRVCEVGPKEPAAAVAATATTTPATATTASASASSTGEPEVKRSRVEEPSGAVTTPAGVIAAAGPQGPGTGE
UniProt O43427, sequence (O43427 whole entry, looked up): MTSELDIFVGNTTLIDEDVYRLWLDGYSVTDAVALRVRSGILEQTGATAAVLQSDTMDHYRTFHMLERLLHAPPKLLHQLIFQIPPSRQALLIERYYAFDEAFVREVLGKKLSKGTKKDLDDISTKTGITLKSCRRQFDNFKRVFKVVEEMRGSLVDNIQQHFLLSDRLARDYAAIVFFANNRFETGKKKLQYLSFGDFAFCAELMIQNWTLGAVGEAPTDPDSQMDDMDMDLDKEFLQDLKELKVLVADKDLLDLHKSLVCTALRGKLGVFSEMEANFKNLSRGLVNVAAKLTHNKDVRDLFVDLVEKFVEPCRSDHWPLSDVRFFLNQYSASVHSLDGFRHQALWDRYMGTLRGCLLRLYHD
UniProt Q08426, sequence (Q08426 whole entry, looked up): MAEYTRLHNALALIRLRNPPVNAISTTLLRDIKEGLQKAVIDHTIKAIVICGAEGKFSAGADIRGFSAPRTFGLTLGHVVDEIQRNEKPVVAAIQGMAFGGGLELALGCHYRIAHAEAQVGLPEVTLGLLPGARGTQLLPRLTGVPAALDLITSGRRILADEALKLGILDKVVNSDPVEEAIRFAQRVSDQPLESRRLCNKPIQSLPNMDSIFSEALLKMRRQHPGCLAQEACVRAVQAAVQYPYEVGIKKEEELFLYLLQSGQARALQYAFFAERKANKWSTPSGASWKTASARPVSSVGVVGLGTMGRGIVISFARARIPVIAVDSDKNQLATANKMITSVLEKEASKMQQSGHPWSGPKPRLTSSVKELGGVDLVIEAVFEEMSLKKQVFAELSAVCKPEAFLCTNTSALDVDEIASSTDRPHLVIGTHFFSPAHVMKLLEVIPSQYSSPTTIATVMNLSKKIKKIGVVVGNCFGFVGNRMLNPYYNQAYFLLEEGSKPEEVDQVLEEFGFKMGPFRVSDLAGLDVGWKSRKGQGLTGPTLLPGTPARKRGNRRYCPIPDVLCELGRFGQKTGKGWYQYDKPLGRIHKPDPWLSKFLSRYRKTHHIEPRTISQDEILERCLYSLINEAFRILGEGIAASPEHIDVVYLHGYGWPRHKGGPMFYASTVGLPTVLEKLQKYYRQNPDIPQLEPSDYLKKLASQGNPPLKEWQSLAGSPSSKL
UniProt Q6P4F2, sequence (Q6P4F2 whole entry, looked up): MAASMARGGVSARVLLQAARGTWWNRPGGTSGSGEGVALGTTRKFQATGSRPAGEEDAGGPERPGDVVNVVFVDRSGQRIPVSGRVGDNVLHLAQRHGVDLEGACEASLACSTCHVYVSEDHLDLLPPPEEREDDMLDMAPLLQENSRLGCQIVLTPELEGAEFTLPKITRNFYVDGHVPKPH
UniProt Q15125, sequence (Q15125 whole entry, looked up): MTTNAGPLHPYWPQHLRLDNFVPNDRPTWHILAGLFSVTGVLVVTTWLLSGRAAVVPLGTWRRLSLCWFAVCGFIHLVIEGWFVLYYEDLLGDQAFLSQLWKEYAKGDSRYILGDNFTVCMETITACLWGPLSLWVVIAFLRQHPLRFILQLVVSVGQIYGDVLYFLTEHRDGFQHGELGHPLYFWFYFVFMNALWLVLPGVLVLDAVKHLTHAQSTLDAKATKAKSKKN
UniProt P0DPD7, sequence (P0DPD7 whole entry, looked up): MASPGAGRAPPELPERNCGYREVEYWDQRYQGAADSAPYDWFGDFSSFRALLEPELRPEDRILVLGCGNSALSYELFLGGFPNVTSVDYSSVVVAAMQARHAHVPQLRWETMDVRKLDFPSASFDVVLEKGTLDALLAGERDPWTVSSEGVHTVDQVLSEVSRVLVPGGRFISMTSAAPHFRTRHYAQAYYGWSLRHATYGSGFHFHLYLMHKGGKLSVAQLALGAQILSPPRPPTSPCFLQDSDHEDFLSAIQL
UniProt Q9H410, sequence (Q9H410 whole entry, looked up): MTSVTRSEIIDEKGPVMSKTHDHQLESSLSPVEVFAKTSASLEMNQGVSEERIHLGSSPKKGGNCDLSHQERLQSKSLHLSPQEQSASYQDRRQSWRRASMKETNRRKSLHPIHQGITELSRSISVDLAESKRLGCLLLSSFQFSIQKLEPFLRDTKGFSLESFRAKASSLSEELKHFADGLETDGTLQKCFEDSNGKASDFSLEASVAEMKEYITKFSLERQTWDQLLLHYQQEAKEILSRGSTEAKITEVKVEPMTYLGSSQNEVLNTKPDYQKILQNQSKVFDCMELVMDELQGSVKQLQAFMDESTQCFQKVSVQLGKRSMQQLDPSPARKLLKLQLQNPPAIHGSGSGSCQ
UniProt P62942, sequence (P62942 whole entry, looked up): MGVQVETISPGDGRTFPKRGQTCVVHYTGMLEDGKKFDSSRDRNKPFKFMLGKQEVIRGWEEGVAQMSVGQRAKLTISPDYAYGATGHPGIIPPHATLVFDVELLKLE
UniProt Q9HCG7, sequence (Q9HCG7 whole entry, looked up): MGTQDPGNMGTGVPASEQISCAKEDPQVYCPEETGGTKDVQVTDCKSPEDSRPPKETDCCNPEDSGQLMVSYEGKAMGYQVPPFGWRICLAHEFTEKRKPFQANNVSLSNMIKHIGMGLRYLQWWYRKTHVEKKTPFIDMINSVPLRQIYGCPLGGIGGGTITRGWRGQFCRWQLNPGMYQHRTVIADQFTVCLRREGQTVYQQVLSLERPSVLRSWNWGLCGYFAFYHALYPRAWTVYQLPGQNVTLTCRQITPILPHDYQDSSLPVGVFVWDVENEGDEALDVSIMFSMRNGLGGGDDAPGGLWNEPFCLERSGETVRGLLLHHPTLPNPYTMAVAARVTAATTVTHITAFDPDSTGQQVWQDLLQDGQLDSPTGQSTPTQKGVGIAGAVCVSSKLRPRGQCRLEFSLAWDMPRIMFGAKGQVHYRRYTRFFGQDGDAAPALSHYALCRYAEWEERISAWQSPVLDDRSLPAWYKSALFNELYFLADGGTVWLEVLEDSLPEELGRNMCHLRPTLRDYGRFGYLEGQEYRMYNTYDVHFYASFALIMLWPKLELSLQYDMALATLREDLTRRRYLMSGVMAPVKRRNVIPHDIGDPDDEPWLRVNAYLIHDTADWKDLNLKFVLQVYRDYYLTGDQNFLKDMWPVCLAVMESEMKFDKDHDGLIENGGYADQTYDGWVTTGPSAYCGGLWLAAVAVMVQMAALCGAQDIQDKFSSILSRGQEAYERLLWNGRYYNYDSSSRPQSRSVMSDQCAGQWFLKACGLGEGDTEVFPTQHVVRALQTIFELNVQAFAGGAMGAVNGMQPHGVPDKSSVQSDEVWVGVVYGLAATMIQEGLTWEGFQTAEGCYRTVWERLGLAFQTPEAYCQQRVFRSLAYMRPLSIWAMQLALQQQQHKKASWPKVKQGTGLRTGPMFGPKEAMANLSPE
UniProt O94905, sequence (O94905 whole entry, looked up): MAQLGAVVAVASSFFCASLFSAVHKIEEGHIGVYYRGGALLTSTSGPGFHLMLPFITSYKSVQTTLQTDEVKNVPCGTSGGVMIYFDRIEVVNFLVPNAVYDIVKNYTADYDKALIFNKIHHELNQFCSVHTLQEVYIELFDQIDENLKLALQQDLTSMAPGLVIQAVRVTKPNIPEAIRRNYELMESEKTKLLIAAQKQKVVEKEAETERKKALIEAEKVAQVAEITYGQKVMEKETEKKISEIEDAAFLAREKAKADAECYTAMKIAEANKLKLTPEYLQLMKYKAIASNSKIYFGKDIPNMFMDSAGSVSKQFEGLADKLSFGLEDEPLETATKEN
UniProt Q9H6S3, sequence (Q9H6S3 whole entry, looked up): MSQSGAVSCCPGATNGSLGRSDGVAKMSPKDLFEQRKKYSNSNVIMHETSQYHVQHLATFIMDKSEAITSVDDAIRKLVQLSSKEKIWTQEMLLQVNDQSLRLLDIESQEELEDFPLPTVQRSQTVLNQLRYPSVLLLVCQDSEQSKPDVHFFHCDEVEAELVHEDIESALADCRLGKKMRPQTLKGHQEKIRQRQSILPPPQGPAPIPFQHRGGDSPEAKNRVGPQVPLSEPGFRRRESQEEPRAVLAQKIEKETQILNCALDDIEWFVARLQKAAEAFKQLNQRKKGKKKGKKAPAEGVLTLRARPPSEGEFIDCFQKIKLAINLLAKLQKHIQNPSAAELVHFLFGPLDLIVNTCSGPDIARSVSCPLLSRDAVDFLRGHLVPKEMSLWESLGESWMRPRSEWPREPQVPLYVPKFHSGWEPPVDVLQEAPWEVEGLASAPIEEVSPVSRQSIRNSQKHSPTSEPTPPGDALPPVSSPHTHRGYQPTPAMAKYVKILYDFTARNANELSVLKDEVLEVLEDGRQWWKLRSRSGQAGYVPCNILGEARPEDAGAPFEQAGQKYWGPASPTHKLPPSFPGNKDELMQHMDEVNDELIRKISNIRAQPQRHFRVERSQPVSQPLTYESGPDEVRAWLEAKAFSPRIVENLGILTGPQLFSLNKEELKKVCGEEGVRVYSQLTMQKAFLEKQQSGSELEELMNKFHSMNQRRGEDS

Row | Target | log2 fold change (nilotinib) | log2 fold change [1] | log2 fold change (dasatinib) | log2 fold change [2] | log2 fold change [3] | log2 fold change (quisinostat) | log2 fold change (tipifarnib) | log2 fold change [4] | log2 fold change [5] | log2 fold change [6]
1 | FKBP1A (UniProt P62942) | 0.023 | 0.002 | -0.005 | 0.081 | -0.103 | 0.012 | 0.038 | -0.005 | 0.002 | -0.039
2 | EPB41 (UniProt P11171) | -0.01 | 0.024 | 0 | -0.007 | 0.031 | 0.039 | 0.011 | 0.003 | 0.012 | 0.003
3 | GAMT (UniProt Q14353) | -0.017 | 0.022 | 0.03 | 0.129 | -0.025 | -0.043 | -0.137 | 0.024 | -0.016 | -0.002
4 | FCHO1 (UniProt O14526) | 0.007 | -0.02 | -0.022 | 0.035 | 0.02 | 0.013 | -0.025 | 0.063 | 0.006 | 0.007
5 | FANCD2 isoform 1 (UniProt Q9BXW9) | 0.015 | -0.002 | -0.066 | 0.048 | 0 | -0.238 (active) | -0.037 | 0.018 | 0.033 | -0.124
6 | GBA2 (UniProt Q9HCG7) | -0.063 | 0.114 | 0.059 | -0.079 | 0.034 | -0.101 | -0.213 | 0.023 | 0.058 | -0.074
7 | FOXK1 (UniProt P85037) | -0.006 | -0.014 | -0.065 | -0.038 | 0.004 | -0.031 | -0.042 | -0.002 | -0.011 | 0.007
8 | EPS8L2 (UniProt Q9H6S3) | -0.011 | 0.05 | 0.051 | -0.121 | 0.053 | 0.013 | 0.013 | 0.058 | -0.01 | 0.013
9 | EEF1AKMT4 (UniProt P0DPD7) | -0.01 | -0.064 | -0.051 | 0.04 | -0.109 | 0.075 | 0.004 | 0.105 | 0.096 | -0.064
10 | FBXO22 (UniProt Q8NEZ5) | 0.005 | 0.021 | -0.028 | -0.036 | 0.025 | -0.047 | 0.034 | 0.012 | -0.007 | -0.016
11 | ETFRF1 (UniProt Q6IPR1) | -0.038 | 0.032 | -0.01 | -0.02 | 0.062 | 0.088 | 0.117 | -0.028 | 0.071 | 0.046
12 | FXR2 (UniProt P51116) | -0.066 | 0.032 | -0.027 | 0.003 | 0.074 | 0.025 | 0.015 | -0.034 | -0.012 | -0.003
13 | FLAD1 (UniProt Q8NFF5) | 0.051 | -0.026 | 0.002 | 0.024 | 0.019 | -0.129 | 0 | 0.03 | 0.017 | -0.026
14 | EBP (UniProt Q15125) | 0.081 | -0.016 | -0.05 | 0.018 | -0.137 | 0.038 | -0.03 | 0.042 | -0.006 | -0.05
15 | GEMIN4 (UniProt P57678) | -0.001 | -0.014 | -0.047 | -0.001 | 0.101 | -0.056 | 0.006 | 0.077 | -0.001 | -0.097
16 | EEFSEC (UniProt P57772) | 0.004 | 0.01 | -0.067 | -0.03 | 0.007 | -0.043 | -0.003 | 0.052 | 0 | -0.019
17 | GALK1 isoform 2 (UniProt P51570) | 0.01 | -0.018 | -0.024 | -0.014 | 0.03 | -0.051 | 0.002 | 0.04 | -0.033 | -0.006
18 | GCLM (UniProt P48507) | -0.03 | 0.016 | -0.033 | 0.013 | 0.027 | 0.016 | 0.007 | 0 | -0.005 | -0.005
19 | DSN1 (UniProt Q9H410) | -0.006 | 0.023 | -0.022 | 0.001 | 0.011 | -0.015 | -0.015 | 0.05 | 0.014 | 0.031
20 | FKBP8 isoform 2 (UniProt Q14318) | -0.019 | -0.055 | -0.056 | 0.014 | 0.011 | -0.21 | -0.005 | 0.067 | 0.02 | 0.005
21 | FHOD1 (UniProt Q9Y613) | 0.005 | 0.017 | -0.05 | -0.007 | 0.002 | 0.017 | -0.017 | 0.039 | 0.014 | 0.023
22 | EHHADH (UniProt Q08426) | -0.048 | -0.091 | -0.011 | 0.045 | -0.047 | -0.072 | 0.052 | -0.003 | 0.025 | 0.097
23 | ERI1 (UniProt Q8IV48) | 0.004 | -0.008 | -0.012 | 0.035 | 0.041 | -0.019 | 0.043 | 0.08 | -0.019 | 0.058
24 | ERLIN2 (UniProt O94905) | -0.009 | 0.001 | -0.013 | -0.019 | 0.03 | 0.021 | 0.012 | -0.038 | 0.012 | -0.01
25 | DSTN (UniProt P60981) | 0.01 | 0.012 | -0.013 | 0.009 | 0.034 | 0.045 | -0.005 | -0.022 | 0.022 | -0.008
26 | EPN2 (UniProt O95208) | -0.001 | 0.01 | -0.011 | 0.017 | 0.054 | -0.016 | -0.07 | 0.021 | 0.01 | -0.016
27 | ENO1, A0A2R8YEM5 | -0.021 | -0.017 | -0.013 | 0.002 | -0.021 | -0.005 | 0.053 | -0.026 | 0.002 | -0.008
28 | FDX2 (UniProt Q6P4F2) | 0.135 | -0.025 | 0.058 | -0.067 | -0.006 | -0.068 | 0.096 | 0.05 | -0.068 | 0.052
29 | FIBP (UniProt O43427) | -0.001 | 0.036 | 0.013 | -0.024 | -0.043 | 0.019 | -0.037 | 0.024 | 0 | 0
30 | FASTKD5 (UniProt Q7L8L6) | -0.072 | 0.032 | -0.006 | 0.113 | -0.027 | -0.053 | 0.003 | 0.004 | 0.054 | 0.013
